Screening results from PubChem.
Most compounds without a hit are left out; they make up all but 3.4% or so of the library.
pPAFAH FP inh – inhibitors of human plasma PAF acetylhydrolase (pPAFAH) | Q13093 | recombinant pPAFAH, FP-rhodamine probe fluorescence polarization | inhibition, % at 3.39 µM | actives 1.5% (n = 330,000) | AID 463082;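 active = inhibition above the mean inhibition across the screen plus 3 SD, cut at about 25% in these data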;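 also: inhibitors block binding of the rhodamine activity-based probe so polarization drops; 0% = enzyme with DMSO and 100% = wells lacking pPAFAH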
PAFAH1B3 FP inh – PAFAH1B3 (human) inhibition. recombinant PAFAH1B3, FP-rhodamine probe, fluorescence polarization. inhibition, % at 3.39 µM. actives 0.28% (n = 340,000). AID 492972;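 active = inhibition above the screen-wide average of all tested compounds plus 3 SD, cut at about 25% in these data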;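 also: 0% = enzyme with DMSO only and 100% = wells lacking PAFAH1B3 protein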
Target sequence (Q15102 whole entry, looked up): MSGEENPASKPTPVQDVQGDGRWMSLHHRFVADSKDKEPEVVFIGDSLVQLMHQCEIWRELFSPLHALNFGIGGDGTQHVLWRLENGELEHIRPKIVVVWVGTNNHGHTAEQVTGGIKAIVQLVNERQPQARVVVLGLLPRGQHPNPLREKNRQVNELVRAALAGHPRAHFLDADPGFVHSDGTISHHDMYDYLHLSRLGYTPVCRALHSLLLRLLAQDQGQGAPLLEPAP
PAFAH1B2 inh – blocks human PAF acetylhydrolase 1b catalytic subunit 2; P68402; actives 1.2% (n = 340,000); inhibition, % at 3.39 µM; AID 492953; recombinant PAFAH1B2, FP-rhodamine activity probe, fluorescence polarization;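 active = inhibition above the mean of all tested compounds plus 3 SD, cut at about 24% in these data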;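 also: 0% = enzyme with DMSO and 100% = wells lacking PAFAH1B2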
PAFAH2 FP inh – PAFAH2 (human) inhibition | Q99487 | recombinant PAFAH2, FP-rhodamine activity probe, fluorescence polarization | inhibition, % at 3.39 µM | actives 0.99% (n = 340,000);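 active = inhibition above the mean over all tested compounds plus 3 SD, cut at about 30% in these data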;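 also: inhibitors block probe labeling of enzyme so polarization drops; 0% = enzyme with DMSO and 100% = wells lacking PAFAH2 protein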
PP1 inh – counter-screen for PP5 inhibitors: inhibitors of human PP1-alpha | P62136 | purified PP1alpha, OMFP fluorescence | inhibition, % at 6.7 µM | actives 0.9% (n = 320,000) | AID 2235;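 active = inhibition above the mean inhibition of all tested compounds plus 3 SD, computed separately for each screening campaign, cut at about 15% in these data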
Target sequence (P62136 whole entry, looked up): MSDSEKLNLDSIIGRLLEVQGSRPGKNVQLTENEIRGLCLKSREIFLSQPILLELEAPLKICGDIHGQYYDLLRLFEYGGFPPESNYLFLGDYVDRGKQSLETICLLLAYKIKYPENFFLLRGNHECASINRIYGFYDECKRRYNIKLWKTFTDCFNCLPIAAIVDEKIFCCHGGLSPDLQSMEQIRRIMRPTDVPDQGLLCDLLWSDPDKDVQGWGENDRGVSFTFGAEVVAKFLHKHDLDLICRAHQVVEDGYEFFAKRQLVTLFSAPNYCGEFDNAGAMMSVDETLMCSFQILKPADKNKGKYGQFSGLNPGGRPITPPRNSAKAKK
PP5 inh – PP5 (human) phosphatase inhibition; AID 1987; P53041; actives 0.18% (n = 320,000); purified PP5c, OMFP substrate fluorescence; inhibition, % at 6.7 µM;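 active = inhibition above the campaign's mean inhibition across all tested compounds plus 3 SD, cut at about 9.5% in these data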;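 also: 0% = DMSO only and 100% = 100 µM cantharidin control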
Starred values were filed as active, the others as inactive; ! = a repeat was not active.

Screening Cc1ccc(S(=O)(=O)Nc2ccc(Cl)cc2C(=O)c2ccccc2)cc1 returned pPAFAH FP inh -1, PAFAH1B3 FP inh 6, PAFAH1B2 inh 27*, PAFAH2 FP inh 6, PP1 inh 1 and PP5 inh -1.
Screening O=C(CC1SC(=O)N(c2ccccc2)C1=O)Nc1ccc(Br)cc1 (stereo not drawn) returned pPAFAH FP inh 32*, PP1 inh 4 and PP5 inh 0.
Screening CN(C)S(=O)(=O)c1ccc(NC(=S)NC(=O)c2ccc(Br)o2)cc1 returned pPAFAH FP inh 3, PP1 inh 1 and PP5 inh -1.
Screening COc1cccc(C(=O)NNC(=O)c2ccc(NS(=O)(=O)c3cccs3)cc2)c1OC returned pPAFAH FP inh 26*, PAFAH1B3 FP inh 2, PAFAH1B2 inh 2, PAFAH2 FP inh 4, PP1 inh -3 and PP5 inh -2.
Screening N#C/C(=C(/O)c1ccccc1F)c1nc2cc(C(F)(F)F)ccc2s1 returned pPAFAH FP inh 2, PAFAH1B3 FP inh 11, PAFAH1B2 inh 82*, PAFAH2 FP inh 25, PP1 inh 0 and PP5 inh 0.
Screening CC1SC2(NC1=O)C1CC3CC(C1)CC2C3 (stereo not drawn) returned pPAFAH FP inh 1, PAFAH1B3 FP inh 0, PAFAH1B2 inh 28*, PAFAH2 FP inh 1, PP1 inh 1 and PP5 inh 2.
Screening COc1cc(O)cc2cc3c(c(O)c12)C(=O)CC(C)(O)O3 (stereo not drawn) returned pPAFAH FP inh 25*, PAFAH1B3 FP inh 19, PAFAH1B2 inh 7, PAFAH2 FP inh 13, PP1 inh -1 and PP5 inh 2.
Screening CCC[C@@H]1CCCO[C@@](C(=O)NCc2ccccn2)(C(F)(F)F)C1 returned pPAFAH FP inh 1, PAFAH1B3 FP inh 9, PAFAH1B2 inh 30*, PAFAH2 FP inh 9, PP1 inh 0 and PP5 inh 6.
Screening Cc1cc(Cl)ccc1Oc1ncnc2oc(-c3ccccc3)cc12 returned pPAFAH FP inh -5, PAFAH1B3 FP inh 3, PAFAH1B2 inh -4, PAFAH2 FP inh -6, PP1 inh -1 and PP5 inh 2.
COc1cccc(N2CCN(C(=O)c3cc4ccc(OC)cc4[nH]3)CC2)c1 was read as pPAFAH FP inh 6, PAFAH1B3 FP inh 2, PAFAH1B2 inh -1, PAFAH2 FP inh 3, PP1 inh 4 and PP5 inh 1.
CCCCNC(=O)C1CC(c2cccc(F)c2)=NO1 (stereo not drawn) was read as pPAFAH FP inh 5, PAFAH1B3 FP inh 6, PAFAH1B2 inh 6, PAFAH2 FP inh 4, PP1 inh -1 and PP5 inh 1.
`Cc1ccccc1Nc1c(-c2cccnc2)nc2ccccn12` gave pPAFAH FP inh -1, PAFAH1B3 FP inh 6, PAFAH1B2 inh 4, PAFAH2 FP inh -4, PP1 inh -9 and PP5 inh 1.
For NC(=NCCc1ccc(Cl)cc1)NS(=O)(=O)c1ccccc1 the results were pPAFAH FP inh 1, PAFAH1B3 FP inh 6, PAFAH1B2 inh 54*, PAFAH2 FP inh 6, PP1 inh -3 and PP5 inh -4.
`Cc1nnc(SCC(=O)N(C)c2ccccc2)n1-n1cccc1` gave pPAFAH FP inh 0, PAFAH1B3 FP inh 4, PAFAH1B2 inh 1, PAFAH2 FP inh 4, PP1 inh -2 and PP5 inh -1.
Screening O=C(COC(=O)C12CC3CC(CC(Br)(C3)C1)C2)NNC(=O)c1ccccc1 returned pPAFAH FP inh 4, PAFAH1B3 FP inh 5, PAFAH1B2 inh 52*, PAFAH2 FP inh 3, PP1 inh -3 and PP5 inh 1.
Screening COCCNC(=O)C(c1ccc(C)cc1)N(C(=O)CCC(=O)Nc1ccccn1)c1ccccc1C (stereo not drawn) returned pPAFAH FP inh 4, PAFAH1B3 FP inh 8, PAFAH1B2 inh 6, PAFAH2 FP inh 8, PP1 inh 4 and PP5 inh 1.
For Cc1oc(C(=O)O)cc1COc1cccc2cccnc12 the results were pPAFAH FP inh 28*, PAFAH1B3 FP inh 16, PAFAH1B2 inh 9, PAFAH2 FP inh 22, PP1 inh -1 and PP5 inh 1.
Screening Cc1[nH]n(-c2ncc(-c3ccccc3)s2)c(=O)c1C(c1ccc(Cl)cc1)C(C#N)C#N (stereo not drawn) returned pPAFAH FP inh 27*, PAFAH1B3 FP inh 14, PAFAH1B2 inh 8, PAFAH2 FP inh 29, PP1 inh 4 and PP5 inh 4.
`COc1ccc(OC)c(-c2cc(C(=O)Nc3c(C)nn(Cc4ccccc4Cl)c3C)no2)c1` gave pPAFAH FP inh 4, PAFAH1B3 FP inh 1, PAFAH1B2 inh -1, PAFAH2 FP inh -12, PP1 inh 2 and PP5 inh 4.
COc1ccc(C(=O)N/N=C/c2cccc3cccnc23)cc1 was read as pPAFAH FP inh -2, PAFAH1B3 FP inh 13, PAFAH1B2 inh 3, PAFAH2 FP inh 1, PP1 inh 0 and PP5 inh -1.
Screening Cc1coc2c1C(=O)C(=O)c1c-2ccc2c(C)cccc12 returned pPAFAH FP inh 56*, PAFAH1B3 FP inh 19, PAFAH1B2 inh 21, PAFAH2 FP inh 51*, PP1 inh 6 and PP5 inh 8.
For N#CCc1c(C#N)c(N)nc(N2CCCC(CO)C2)c1C#N (stereo not drawn) the results were pPAFAH FP inh 6, PAFAH1B3 FP inh 1, PAFAH1B2 inh 3, PAFAH2 FP inh 2, PP1 inh 1 and PP5 inh 0.
For CN(C)c1ccc(C(=O)OCC(=O)Nc2cccc(S(=O)(=O)N3CCCC3)c2)cc1 the results were pPAFAH FP inh 27*, PAFAH1B3 FP inh 3, PAFAH1B2 inh 5 and PAFAH2 FP inh 86*.
Screening COc1ccc(CCNC(=S)Nc2cccc3ccccc23)cc1 returned pPAFAH FP inh 0, PAFAH1B3 FP inh -4, PAFAH1B2 inh 4, PAFAH2 FP inh 5, PP1 inh 1 and PP5 inh 1.
COc1ccc(/C=N/NC(=O)c2cnccn2)cc1O was read as pPAFAH FP inh 3, PAFAH1B3 FP inh -4, PAFAH1B2 inh -1, PAFAH2 FP inh 1, PP1 inh 0 and PP5 inh -1.
For CC(C)C[C@@H](CN(C)N=O)N(C[C@H](Cc1ccccc1)N(CCc1ccccc1)N=O)N=O the results were pPAFAH FP inh 6, PAFAH1B3 FP inh -1, PAFAH1B2 inh 3, PAFAH2 FP inh 2, PP1 inh 7 and PP5 inh 3.
Screening CCOc1cc(CNC(C)(C)CO)cc(Br)c1OCc1ccc(Cl)cc1Cl returned pPAFAH FP inh 34*, PAFAH1B3 FP inh 1, PAFAH1B2 inh 3, PAFAH2 FP inh 7, PP1 inh 5 and PP5 inh 1.
`N/C(=N\N=C/c1ccc(F)cc1)N/N=C\c1ccc(F)cc1` gave pPAFAH FP inh 2, PAFAH1B3 FP inh 2, PAFAH1B2 inh 4, PAFAH2 FP inh -2, PP1 inh 16* and PP5 inh 5.
